Data as given in paper PMC7862700, “An all-to-all approach to the identification of sequence-specific readers for epigenetic DNA modifications on cytosine”.

Assays:
Assay in all cases: DAPPL (digital affinity profiling via proximity ligation, sequencing); 10 mM Tris-HCl pH 7.5, 50 mM NaCl, 1 mM DTT, 4% glycerol, room temperature, 30 min; GST-TFs on glutathione beads, 16-mer random dsDNA library, 0.1% formaldehyde crosslink after washing; high values mean tight binding
[1] = target: T1, FEV (Homo sapiens, UniProt Q99581 1-238); conditions: protein: recombinant; tags: N-terminal GST; dsDNA, one strand shown
T1 sequence: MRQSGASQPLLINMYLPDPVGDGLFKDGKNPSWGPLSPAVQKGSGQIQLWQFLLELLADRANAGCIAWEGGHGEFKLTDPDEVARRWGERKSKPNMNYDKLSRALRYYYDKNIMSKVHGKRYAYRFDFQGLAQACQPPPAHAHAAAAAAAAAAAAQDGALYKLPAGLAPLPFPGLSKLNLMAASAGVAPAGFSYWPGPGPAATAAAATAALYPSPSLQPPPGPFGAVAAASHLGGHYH
Outline: (§1)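 Beads coated with glutathione captured GST-fused human transcription factors that had been expressed in yeast, and the factors were then given DNA barcodes and pooled with a tag-only sample. The pools were incubated with 200 nmole of a random double-stranded 16-mer DNA library in Tris/NaCl/DTT/glycerol buffer for 30 min at room temperature, washed, crosslinked with 0.1% formaldehyde and proximity-ligated with BsaI/T4 ligase at 37 °C for 1 h. PCR amplification and Illumina NextSeq500 sequencing came last. Binding signal is each hexamer's read frequency for a factor divided by its frequency for the tag-only sample.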

[2] = target: ETV5 (Homo sapiens, UniProt P41161 1-510); conditions: protein: recombinant; tags: N-terminal GST; dsDNA, one strand shown
ETV5, sequence (P41161 whole entry): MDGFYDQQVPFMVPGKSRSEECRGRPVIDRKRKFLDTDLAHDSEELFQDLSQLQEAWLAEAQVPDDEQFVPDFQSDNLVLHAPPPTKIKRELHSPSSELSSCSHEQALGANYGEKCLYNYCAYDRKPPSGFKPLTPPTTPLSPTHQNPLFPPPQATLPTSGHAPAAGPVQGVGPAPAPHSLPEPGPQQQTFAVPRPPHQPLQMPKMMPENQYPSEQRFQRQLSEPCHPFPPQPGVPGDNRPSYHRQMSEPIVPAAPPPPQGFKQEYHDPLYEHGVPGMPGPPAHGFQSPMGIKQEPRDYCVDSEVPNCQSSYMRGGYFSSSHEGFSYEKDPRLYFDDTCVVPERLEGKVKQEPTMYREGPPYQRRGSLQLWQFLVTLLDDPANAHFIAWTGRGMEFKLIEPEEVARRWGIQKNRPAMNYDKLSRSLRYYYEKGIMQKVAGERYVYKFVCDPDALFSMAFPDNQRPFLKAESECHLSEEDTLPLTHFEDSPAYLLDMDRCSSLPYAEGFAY
Outline: as §1

[3] = target: HSF1 (Homo sapiens, UniProt Q00613 1-529); conditions: protein: recombinant; tags: N-terminal GST; chain copies: 3; dsDNA, one strand shown
HSF1, sequence (Q00613 whole entry): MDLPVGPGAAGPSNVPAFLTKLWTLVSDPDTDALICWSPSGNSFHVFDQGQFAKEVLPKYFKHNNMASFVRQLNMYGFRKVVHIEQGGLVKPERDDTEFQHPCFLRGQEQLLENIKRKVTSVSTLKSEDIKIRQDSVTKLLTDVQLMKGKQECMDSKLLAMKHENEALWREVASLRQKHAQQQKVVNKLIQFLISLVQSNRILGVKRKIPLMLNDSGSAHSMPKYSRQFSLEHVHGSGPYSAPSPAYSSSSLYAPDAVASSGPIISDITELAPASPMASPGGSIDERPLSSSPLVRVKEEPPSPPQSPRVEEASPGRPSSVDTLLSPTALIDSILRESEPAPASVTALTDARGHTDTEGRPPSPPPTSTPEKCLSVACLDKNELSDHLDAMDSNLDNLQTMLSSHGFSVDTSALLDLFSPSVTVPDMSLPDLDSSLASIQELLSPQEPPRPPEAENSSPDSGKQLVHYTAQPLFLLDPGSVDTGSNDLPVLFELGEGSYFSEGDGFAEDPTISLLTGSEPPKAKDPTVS
Outline: as §1

[4] = target: T2, SPIC (Homo sapiens, UniProt Q8N5J4 1-248); conditions: protein: recombinant; tags: N-terminal GST; dsDNA, one strand shown
T2 sequence: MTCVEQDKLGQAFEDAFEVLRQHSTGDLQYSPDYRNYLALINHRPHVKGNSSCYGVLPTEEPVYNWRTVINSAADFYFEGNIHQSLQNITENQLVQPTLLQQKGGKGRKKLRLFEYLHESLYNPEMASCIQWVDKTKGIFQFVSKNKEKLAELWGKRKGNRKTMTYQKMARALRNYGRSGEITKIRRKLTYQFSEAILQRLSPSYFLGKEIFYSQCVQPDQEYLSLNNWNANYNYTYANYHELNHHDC
Outline: as §1

[5] = target: ELF4 (Homo sapiens, UniProt Q99607 1-663); conditions: protein: recombinant; tags: N-terminal GST; dsDNA, one strand shown
ELF4, sequence (Q99607 whole entry): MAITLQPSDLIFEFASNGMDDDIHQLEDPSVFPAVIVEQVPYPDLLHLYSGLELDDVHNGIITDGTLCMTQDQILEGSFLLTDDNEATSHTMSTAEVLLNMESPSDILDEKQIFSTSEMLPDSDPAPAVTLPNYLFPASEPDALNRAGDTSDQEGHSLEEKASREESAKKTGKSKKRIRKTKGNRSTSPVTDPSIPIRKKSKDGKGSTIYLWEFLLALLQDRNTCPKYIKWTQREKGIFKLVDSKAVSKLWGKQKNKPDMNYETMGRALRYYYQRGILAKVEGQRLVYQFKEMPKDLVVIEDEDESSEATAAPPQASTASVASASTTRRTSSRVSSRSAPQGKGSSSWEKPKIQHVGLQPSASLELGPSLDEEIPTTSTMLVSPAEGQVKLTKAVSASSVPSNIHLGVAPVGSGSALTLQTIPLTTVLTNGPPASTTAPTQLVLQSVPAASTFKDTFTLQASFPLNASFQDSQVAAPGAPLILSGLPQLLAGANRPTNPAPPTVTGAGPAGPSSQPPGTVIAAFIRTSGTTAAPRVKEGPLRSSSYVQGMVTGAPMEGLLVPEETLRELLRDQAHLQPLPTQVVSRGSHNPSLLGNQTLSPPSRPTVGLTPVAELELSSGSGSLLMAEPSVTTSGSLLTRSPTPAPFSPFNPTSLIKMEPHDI
Outline: as §1

[6] = target: T3, ELK4 (Homo sapiens, UniProt P28324-2 1-405); conditions: protein: recombinant; tags: N-terminal GST; dsDNA, one strand shown
T3 sequence: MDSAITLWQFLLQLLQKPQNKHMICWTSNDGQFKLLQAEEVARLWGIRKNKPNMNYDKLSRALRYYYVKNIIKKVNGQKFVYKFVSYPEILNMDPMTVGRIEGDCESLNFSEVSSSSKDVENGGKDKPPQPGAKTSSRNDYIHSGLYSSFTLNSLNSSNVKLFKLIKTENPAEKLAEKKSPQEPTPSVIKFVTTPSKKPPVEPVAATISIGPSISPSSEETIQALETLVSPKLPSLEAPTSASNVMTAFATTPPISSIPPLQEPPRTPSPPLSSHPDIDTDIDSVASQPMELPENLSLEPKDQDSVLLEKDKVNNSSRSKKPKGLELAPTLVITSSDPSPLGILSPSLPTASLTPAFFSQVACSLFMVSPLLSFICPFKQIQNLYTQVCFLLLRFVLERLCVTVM
Outline: as §1

[7] = target: T4, ETV2 (Homo sapiens, UniProt O00321 1-342); conditions: protein: recombinant; tags: N-terminal GST; dsDNA, one strand shown
T4 sequence: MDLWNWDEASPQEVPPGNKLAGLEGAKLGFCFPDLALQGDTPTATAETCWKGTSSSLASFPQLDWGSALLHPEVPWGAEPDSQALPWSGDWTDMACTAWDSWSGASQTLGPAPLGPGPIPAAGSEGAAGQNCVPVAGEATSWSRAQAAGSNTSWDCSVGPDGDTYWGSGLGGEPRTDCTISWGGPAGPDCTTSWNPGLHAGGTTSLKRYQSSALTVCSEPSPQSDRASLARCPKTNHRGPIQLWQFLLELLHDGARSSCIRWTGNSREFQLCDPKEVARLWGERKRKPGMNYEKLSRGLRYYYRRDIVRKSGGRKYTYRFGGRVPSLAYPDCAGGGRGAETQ
Outline: as §1

[8] = target: T5, ELF3 (Homo sapiens, UniProt P78545 1-371); conditions: protein: recombinant; tags: N-terminal GST; dsDNA, one strand shown
T5 sequence: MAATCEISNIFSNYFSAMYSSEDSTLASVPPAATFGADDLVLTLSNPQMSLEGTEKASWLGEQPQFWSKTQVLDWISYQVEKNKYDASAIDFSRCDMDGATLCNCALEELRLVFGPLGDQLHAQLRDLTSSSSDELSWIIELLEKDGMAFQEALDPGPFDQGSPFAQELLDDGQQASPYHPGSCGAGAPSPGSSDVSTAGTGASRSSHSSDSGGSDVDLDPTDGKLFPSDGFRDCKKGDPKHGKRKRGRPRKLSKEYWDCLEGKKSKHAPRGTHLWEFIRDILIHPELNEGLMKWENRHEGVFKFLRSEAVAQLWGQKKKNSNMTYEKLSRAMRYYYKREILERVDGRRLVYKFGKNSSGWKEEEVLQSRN
Outline: as §1

[9] = target: CRX (Homo sapiens, UniProt O43186 1-299); conditions: protein: recombinant; tags: N-terminal GST; dsDNA, one strand shown
CRX, sequence (O43186 whole entry): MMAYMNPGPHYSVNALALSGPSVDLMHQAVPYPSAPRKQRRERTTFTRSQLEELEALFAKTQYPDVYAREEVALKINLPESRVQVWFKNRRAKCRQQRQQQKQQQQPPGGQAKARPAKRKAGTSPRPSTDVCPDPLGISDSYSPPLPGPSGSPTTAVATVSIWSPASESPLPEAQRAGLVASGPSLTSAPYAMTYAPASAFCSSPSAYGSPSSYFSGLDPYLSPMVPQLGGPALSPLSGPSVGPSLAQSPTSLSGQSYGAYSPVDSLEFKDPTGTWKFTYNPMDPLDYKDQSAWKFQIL
Outline: as §1

[10] = target: ETV1 (Homo sapiens, UniProt P50549 1-477); conditions: protein: recombinant; tags: N-terminal GST; dsDNA, one strand shown
ETV1, sequence (P50549 whole entry): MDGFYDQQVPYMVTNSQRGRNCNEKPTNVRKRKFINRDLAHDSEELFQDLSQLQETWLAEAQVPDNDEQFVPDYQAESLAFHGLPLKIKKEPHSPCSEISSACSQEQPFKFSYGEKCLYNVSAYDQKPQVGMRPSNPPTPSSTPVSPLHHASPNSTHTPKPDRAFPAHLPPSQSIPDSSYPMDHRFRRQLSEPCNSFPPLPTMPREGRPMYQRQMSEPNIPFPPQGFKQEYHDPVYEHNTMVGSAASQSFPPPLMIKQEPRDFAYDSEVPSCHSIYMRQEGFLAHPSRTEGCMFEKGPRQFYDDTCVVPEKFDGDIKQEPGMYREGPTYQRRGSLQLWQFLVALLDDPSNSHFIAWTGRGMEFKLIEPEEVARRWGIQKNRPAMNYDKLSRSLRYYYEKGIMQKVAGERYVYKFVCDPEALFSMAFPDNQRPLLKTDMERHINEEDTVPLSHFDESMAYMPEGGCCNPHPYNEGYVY
Outline: as §1

[11] = target: T6, ERF (Homo sapiens, UniProt P50548 1-548); conditions: protein: recombinant; tags: N-terminal GST; dsDNA, one strand shown
T6 sequence: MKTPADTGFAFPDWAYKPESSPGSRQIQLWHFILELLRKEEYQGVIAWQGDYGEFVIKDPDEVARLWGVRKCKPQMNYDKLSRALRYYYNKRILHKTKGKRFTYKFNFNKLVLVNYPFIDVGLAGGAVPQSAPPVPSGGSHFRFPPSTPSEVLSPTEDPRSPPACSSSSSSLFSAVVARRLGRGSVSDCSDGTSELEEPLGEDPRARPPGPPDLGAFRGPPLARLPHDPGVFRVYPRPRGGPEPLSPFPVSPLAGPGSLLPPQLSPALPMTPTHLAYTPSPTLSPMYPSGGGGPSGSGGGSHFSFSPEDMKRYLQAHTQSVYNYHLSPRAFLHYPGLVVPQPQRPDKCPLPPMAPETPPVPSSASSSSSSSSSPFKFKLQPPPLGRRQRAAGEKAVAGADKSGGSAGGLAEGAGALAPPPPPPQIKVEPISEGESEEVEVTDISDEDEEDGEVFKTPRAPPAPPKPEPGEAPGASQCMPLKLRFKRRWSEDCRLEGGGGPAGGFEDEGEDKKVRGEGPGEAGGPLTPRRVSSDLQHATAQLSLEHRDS
Outline: as §1

[12] = target: T7, ETV3L (Homo sapiens, UniProt Q6ZN32 1-361); conditions: protein: recombinant; tags: N-terminal GST; dsDNA, one strand shown
T7 sequence: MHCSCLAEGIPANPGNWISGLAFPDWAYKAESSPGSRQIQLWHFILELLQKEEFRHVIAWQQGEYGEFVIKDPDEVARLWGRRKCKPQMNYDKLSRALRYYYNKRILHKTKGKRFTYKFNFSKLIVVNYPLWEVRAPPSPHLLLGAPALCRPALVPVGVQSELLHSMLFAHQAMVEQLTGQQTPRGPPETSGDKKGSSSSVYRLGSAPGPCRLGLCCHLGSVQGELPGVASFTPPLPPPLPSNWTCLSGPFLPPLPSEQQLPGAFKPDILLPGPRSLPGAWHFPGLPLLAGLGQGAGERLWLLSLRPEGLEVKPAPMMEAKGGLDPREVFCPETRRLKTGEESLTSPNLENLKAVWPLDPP
Outline: as §1

[13] = target: T8, ETS2 (Homo sapiens, UniProt P15036 1-469); conditions: protein: recombinant; tags: N-terminal GST; dsDNA, one strand shown
T8 sequence: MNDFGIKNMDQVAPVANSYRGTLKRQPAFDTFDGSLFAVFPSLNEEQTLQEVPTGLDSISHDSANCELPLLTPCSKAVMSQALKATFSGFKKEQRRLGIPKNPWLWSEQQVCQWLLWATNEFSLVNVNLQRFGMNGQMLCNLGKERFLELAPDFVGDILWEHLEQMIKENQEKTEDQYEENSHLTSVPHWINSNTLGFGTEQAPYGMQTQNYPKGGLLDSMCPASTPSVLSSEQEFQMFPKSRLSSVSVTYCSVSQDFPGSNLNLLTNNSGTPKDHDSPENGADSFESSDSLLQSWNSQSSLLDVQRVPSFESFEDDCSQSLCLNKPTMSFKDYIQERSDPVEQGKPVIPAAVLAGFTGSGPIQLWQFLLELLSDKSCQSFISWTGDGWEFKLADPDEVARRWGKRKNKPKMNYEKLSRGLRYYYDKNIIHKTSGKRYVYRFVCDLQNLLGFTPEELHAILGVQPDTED
Outline: as §1

[14] = target: T9, SPDEF (Homo sapiens, UniProt O95238 1-335); conditions: protein: recombinant; tags: N-terminal GST; dsDNA, one strand shown
T9 sequence: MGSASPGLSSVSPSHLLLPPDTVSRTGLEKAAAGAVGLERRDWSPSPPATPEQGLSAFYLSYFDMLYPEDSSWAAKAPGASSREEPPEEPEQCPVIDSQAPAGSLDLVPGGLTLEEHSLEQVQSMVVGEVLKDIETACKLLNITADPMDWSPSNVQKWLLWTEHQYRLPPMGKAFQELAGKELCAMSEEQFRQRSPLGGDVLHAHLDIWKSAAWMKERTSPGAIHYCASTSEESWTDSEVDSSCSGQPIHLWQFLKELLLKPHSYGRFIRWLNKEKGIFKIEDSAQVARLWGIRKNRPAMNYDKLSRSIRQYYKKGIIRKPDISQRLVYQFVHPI
Outline: as §1

[15] = target: T10, ETV7 (Homo sapiens, UniProt Q9Y603 1-341); conditions: protein: recombinant; tags: N-terminal GST; dsDNA, one strand shown
T10 sequence: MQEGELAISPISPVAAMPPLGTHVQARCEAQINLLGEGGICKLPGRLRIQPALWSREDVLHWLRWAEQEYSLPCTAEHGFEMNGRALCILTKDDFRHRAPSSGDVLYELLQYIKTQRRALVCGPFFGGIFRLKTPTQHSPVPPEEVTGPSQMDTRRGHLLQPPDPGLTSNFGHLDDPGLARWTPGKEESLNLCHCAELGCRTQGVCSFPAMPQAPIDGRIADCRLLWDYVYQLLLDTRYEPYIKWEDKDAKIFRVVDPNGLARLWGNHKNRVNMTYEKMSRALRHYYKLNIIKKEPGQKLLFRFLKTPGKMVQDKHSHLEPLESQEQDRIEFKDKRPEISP
Outline: as §1

[16] = target: T11, ELF5 (Homo sapiens, UniProt Q9UKW6-2 1-255); conditions: protein: recombinant; tags: N-terminal GST; dsDNA, one strand shown
T11 sequence: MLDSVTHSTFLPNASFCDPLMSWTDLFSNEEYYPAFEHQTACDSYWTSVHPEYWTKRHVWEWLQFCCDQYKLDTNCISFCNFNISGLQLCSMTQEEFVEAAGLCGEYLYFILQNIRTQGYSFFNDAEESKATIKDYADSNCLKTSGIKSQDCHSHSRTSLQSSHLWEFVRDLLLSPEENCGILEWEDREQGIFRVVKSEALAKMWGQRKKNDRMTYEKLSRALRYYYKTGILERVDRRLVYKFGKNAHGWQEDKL
Outline: as §1

[17] = target: T12, ETV3 (Homo sapiens, UniProt P41162-2 1-143); conditions: protein: recombinant; tags: N-terminal GST; dsDNA, one strand shown
T12 sequence: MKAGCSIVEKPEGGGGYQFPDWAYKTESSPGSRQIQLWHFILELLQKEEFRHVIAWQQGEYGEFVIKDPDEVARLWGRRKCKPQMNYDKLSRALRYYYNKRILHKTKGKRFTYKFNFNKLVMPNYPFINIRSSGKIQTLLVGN
Outline: as §1

[18] = target: ETV6 (Homo sapiens, UniProt P41212 1-452); conditions: protein: recombinant; tags: N-terminal GST; dsDNA, one strand shown
ETV6, sequence (P41212 whole entry): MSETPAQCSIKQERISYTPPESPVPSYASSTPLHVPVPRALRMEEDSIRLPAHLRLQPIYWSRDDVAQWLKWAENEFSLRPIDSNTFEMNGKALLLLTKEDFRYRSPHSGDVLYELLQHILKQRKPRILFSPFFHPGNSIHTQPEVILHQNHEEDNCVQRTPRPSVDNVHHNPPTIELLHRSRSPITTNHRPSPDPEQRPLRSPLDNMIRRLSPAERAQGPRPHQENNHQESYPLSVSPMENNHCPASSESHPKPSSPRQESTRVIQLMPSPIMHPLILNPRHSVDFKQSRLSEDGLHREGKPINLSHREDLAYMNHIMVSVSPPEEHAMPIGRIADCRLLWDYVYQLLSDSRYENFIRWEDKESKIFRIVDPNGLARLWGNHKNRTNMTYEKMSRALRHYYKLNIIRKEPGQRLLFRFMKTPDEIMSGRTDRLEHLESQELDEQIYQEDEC
Outline: as §1

## AATCAG
[1]
  binding signal: 1.07 fold enrichment (6-mer frequency, TF over GST control)
[2]
  binding signal: 1.15 fold enrichment (6-mer frequency, TF over GST control)
[3]
  binding signal: 1.19 fold enrichment (6-mer frequency, TF over GST control)
[4]
  binding signal: 1.2 fold enrichment (6-mer frequency, TF over GST control)
[5]
  binding signal: 1.05 fold enrichment (6-mer frequency, TF over GST control)
[6]
  binding signal: 1.16 fold enrichment (6-mer frequency, TF over GST control)
[7]
  binding signal: 1.01 fold enrichment (6-mer frequency, TF over GST control)
[8]
  binding signal: 1.14 fold enrichment (6-mer frequency, TF over GST control)
[9]
  binding signal: 1.42 fold enrichment (6-mer frequency, TF over GST control)
[10]
  binding signal: 1.01 fold enrichment (6-mer frequency, TF over GST control)
[11]
  binding signal: 1.05 fold enrichment (6-mer frequency, TF over GST control)
[12]
  binding signal: 1.15 fold enrichment (6-mer frequency, TF over GST control)
[13]
  binding signal: 1.08 fold enrichment (6-mer frequency, TF over GST control)
[14]
  binding signal: 1.01 fold enrichment (6-mer frequency, TF over GST control)
[15]
  binding signal: 1.12 fold enrichment (6-mer frequency, TF over GST control)
[16]
  binding signal: 1.04 fold enrichment (6-mer frequency, TF over GST control)
[17]
  binding signal: 1.07 fold enrichment (6-mer frequency, TF over GST control)
[18]
  binding signal: 1.14 fold enrichment (6-mer frequency, TF over GST control)
